Records with an inconclusive call do not appear. The source made the active and inactive calls. Unless noted, calls follow the shape of the dose curve; as a rule, active = well fitted curve in the direction sought with a large enough effect in the repeat runs; inconclusive = weak or mixed curves; inactive = no such curve, though single readings can be large; an effect the other way counts as inactive or inconclusive.
Tests used:
[1] = biological target: Retinoic acid receptor RXR-alpha (Homo sapiens) (UniProt P19793); assay: qHTS assay to identify small molecule agonists of the RXR signaling pathway (AID 1159527; calls by dose curve; also: nearly all actives have a fitted effect of over 35% in size)
Retinoic acid receptor RXR-alpha (Homo sapiens), sequence (P19793 whole entry, looked up): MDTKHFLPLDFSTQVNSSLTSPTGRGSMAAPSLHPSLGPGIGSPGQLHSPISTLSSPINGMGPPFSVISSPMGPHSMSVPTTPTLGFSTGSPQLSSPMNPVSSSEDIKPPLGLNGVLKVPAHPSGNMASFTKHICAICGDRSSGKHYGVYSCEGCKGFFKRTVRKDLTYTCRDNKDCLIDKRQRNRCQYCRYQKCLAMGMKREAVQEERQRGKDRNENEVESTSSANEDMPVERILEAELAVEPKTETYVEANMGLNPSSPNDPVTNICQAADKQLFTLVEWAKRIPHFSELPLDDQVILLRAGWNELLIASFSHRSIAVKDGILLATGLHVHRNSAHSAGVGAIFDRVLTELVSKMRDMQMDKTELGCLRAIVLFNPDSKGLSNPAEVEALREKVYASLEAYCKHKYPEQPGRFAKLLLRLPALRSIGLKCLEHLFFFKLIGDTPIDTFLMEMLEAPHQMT
How it was run: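 qHTS of the Tox21 10K library in GeneBLAzer RXR-alpha HEK 293T cells carrying a beta-lactamase reporter […]; 16 hr treatment, 9-cis retinoic acid as agonist control, FRET read-out.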

[2] = qHTS assay to identify small molecule agonists of the RXR signaling pathway - cell viability counter screen (AID 1159529); also: series mostly up to about 77 µM; nearly all actives have a fitted effect of over 50% in size
How it was run: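 Cell viability is measured by CellTiter-Glo luminescence, 30 min at room temperature, in wells already read for beta-lactamase. Engineered HEK 293T cells (RXR-alpha-UAS-bla) are dosed 16 hr at 37 C. Tetraoctyl ammonium bromide serves as positive control.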

[3] = qHTS assay to identify small molecule antagonists of the retinoid acid receptor (RAR) signaling pathway - cell viability counter screen (AID 1159551); also: nearly all actives have a fitted effect of over 35% in size
How it was run: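 Cytotoxicity counter screen in C3RL4 cells: 6 h compound exposure with 1 uM retinol (final), viability from cellular ATP by luminescence.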

[4] = qHTS assay to identify small molecule antagonists of the retinoic acid receptor (RAR) signaling pathway (AID 1159552; also: nearly all actives have a fitted effect of over 50% in size)
How it was run: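 Quantitative HTS in C3RL4 RARE-luciferase reporter cells. Compounds were added with 1 uM (final) retinol; luminescence was read after 6 hr.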

[5] = qHTS assay to identify small molecule agonists of the retinoic acid receptor (RAR) signaling pathway (AID 1159553)
How it was run: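 Agonist activity was scored in C3RL4 cells bearing a retinoic acid response element luciferase construct. Cells were treated with compounds for 6 hr at 37 C, and luciferase signal was measured as luminescence.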

[6] = qHTS assay to identify small molecule antagonists of the estrogen related receptor (ERR) signaling pathway from Tox21 library - cell viability counter screen (AID 1224834); also: nearly all actives have a fitted effect of over 30% in size
How it was run: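 Cytotoxicity of test substances is gauged in the same ERR cells used for the antagonist screen, after 17.5 h of compound treatment at 37 C, by CellTiter-Fluor fluorescence measured after 30 min.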

[7] = biological target: Luciferin 4-monooxygenase (Photinus pyralis) (UniProt P08659); assay: qHTS assay to identify small molecule inhibitors of firefly luciferase (AID 1224835); also: series mostly up to about 120 µM; nearly all actives have a fitted effect of over 25% in size
Luciferin 4-monooxygenase (Photinus pyralis), sequence (P08659 whole entry, looked up): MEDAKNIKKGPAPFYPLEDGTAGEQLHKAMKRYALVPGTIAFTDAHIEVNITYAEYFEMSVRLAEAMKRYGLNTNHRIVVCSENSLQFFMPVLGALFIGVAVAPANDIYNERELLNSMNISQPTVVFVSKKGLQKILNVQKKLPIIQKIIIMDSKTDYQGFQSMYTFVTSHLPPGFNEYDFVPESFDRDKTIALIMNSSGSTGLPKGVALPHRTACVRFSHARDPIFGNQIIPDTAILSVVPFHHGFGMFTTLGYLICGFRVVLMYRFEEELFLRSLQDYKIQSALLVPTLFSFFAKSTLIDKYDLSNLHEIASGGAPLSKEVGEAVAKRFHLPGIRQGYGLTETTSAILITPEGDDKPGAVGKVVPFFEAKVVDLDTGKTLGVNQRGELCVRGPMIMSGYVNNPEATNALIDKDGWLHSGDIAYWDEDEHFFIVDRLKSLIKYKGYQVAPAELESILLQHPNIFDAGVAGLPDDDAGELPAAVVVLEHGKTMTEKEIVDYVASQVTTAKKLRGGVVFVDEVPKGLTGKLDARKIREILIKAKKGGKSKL
How it was run: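 Quantitative HTS format; KM concentrations of both substrates. Purified P. pyralis FLuc activity quantified from luminescence images.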

[8] = qHTS assay to identify small molecule agonists of the constitutive androstane receptor (CAR) signaling pathway - cell viability counter screen (AID 1224836); also: series mostly up to about 92 µM; nearly all actives have a fitted effect of over 45% in size
How it was run: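 Counter screen multiplexed with the CAR reporter readout: HepG2 cells co-transfected with hCAR and the CYP2B6-2.2kb construct receive a 15-concentration compound series and 0.75 uM PK11195 (final), then CellTiter-Fluor fluorescence is read after 23 h.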

[9] = qHTS assay to identify small molecule antagonists of the constitutive androstane receptor (CAR) signaling pathway - cell viability counter screen (AID 1224837); also: series mostly up to about 92 µM; nearly all actives have a fitted effect of over 45% in size
How it was run: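 Multiplexed cytotoxicity read-out for the CAR antagonist screen: double-stable HepG2-CYP2B6-hCAR cells co-treated with 50 nM CITCO (final) and compound over 15 concentrations, incubated 23 hr, then assessed by CellTiter-Fluor fluorescence.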

[10] = biological target: Nuclear receptor subfamily 1 group I member 3 (Homo sapiens) (UniProt Q14994); assay: qHTS assay to identify small molecule antagonists of the constitutive androstane receptor (CAR) signaling pathway (AID 1224838); also: nearly all actives have a fitted effect of over 40% in size
Nuclear receptor subfamily 1 group I member 3 (Homo sapiens), sequence (Q14994 whole entry, looked up): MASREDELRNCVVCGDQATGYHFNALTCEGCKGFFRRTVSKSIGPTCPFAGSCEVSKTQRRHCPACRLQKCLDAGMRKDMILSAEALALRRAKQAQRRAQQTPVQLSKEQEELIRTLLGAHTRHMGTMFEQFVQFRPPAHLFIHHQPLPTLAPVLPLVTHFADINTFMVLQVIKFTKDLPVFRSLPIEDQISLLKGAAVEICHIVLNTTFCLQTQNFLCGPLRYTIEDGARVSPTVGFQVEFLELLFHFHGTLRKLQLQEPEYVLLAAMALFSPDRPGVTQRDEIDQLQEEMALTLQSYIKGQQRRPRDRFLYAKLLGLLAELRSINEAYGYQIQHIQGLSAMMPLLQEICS
How it was run: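 Compounds were titrated across 15 concentrations onto HepG2 cells double-stably expressing hCAR and a CYP2B6-2.2kb reporter, together with 50 nM CITCO (final). After 24 h at 37 C, luciferase activity was measured by luminescence.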

[11] = biological target: Nuclear receptor subfamily 1 group I member 3 (Homo sapiens) (UniProt Q14994); assay: qHTS assay to identify small molecule agonists of the constitutive androstane receptor (CAR) signaling pathway (AID 1224839); also: series mostly up to about 92 µM; nearly all actives have a fitted effect of over 15% in size
How it was run: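 A 15-concentration quantitative screen uses HepG2 cells co-transfected stably with human CAR and CYP2B6-2.2kb reporter. Treatment lasts 24 h with 0.75 uM PK11195 final present; ONE-Glo luminescence is the signal.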

[12] = qHTS assay to identify small molecule antagonists of the estrogen related receptor signaling pathway with the pleiotropic PPARgamma coactivator (PGC) from Tox21 10K library - cell viability counter screen (AID 1224840; active = well fitted cell-killing curve with a large enough effect in the repeat runs, not every such curve was filed as active; also: nearly all actives have a fitted effect of over 40% in size)
How it was run: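 Step one, plate 2,000 PGC/ERR cells per well; step two, incubate 6 h at 37 C/5% CO2; step three, pin-transfer compounds; step four, incubate 17.5 h; step five, add CellTiter-Fluor and read fluorescence after 30 min.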

[13] = qHTS assay to identify small molecule antagonists of the estrogen related receptor signaling pathway with the pleiotropic PPARgamma coactivator (PGC) from Tox21 10K library (AID 1224841; call rule not given here; also: series mostly up to about 92 µM; actives are mostly falling curves and most rising ones were filed inactive; nearly all actives have a fitted effect of over 50% in size)
How it was run: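 Antagonism in this quantitative HTS is taken from loss of luciferase signal in PGC/ERR cells. Cells (2,000/well) are treated with compounds in DMSO after a 6 h settling period and read by One-Glo luminescence after 18 h.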

[14] = qHTS assay to identify small molecule agonists of the estrogen related receptor signaling pathway with the pleiotropic PPARgamma coactivator (PGC) from Tox21 10K library (AID 1224842); also: nearly all actives have a fitted effect of over 15% in size
How it was run: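 PGC/ERR reporter cells (NTP line) were seeded 2,000 per well, rested 6 h at 37 C/5% CO2, then pin-dosed with compounds in DMSO for 18 h at 37 C; luciferase read by One-Glo luminescence after 30 min at room temperature.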

[15] = biological target: Thyrotropin receptor (Homo sapiens) (UniProt P16473); assay: qHTS assay to identify small molecule agonists of the thyroid stimulating hormone receptor (TSHR) signaling pathway (AID 1224843; calls by dose curve; also: nearly all actives have a fitted effect of over 45% in size)
Thyrotropin receptor (Homo sapiens), sequence (P16473 whole entry, looked up): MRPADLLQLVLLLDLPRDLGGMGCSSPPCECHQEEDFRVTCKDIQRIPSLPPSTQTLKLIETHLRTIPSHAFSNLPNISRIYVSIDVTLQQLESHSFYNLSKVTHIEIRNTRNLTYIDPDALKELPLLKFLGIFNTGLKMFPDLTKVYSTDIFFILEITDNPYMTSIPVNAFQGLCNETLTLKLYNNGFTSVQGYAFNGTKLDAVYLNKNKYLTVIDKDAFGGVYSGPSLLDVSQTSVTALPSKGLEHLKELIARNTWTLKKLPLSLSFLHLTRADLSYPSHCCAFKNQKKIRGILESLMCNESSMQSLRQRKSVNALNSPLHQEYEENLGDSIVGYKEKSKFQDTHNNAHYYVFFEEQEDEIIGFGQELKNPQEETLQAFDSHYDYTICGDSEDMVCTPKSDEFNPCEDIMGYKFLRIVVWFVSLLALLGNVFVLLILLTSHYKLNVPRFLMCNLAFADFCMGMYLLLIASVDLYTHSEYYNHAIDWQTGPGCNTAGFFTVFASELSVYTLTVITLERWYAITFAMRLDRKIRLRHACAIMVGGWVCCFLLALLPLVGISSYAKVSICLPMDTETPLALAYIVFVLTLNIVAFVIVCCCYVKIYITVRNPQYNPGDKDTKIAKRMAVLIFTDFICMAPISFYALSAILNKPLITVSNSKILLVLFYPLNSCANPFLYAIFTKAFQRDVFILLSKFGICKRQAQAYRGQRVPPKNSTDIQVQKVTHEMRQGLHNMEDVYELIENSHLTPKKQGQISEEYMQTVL
How it was run: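 Cell line HEK293 with TSHR; density 800/well. Exposure 30 min RT. Readout HTRF cAMP (cAMP-d2/anti-cAMP-cryptate), 1 h RT before reading.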

Measured: Potency

COC(=O)CCSCCC(=O)OC
inactive: all assays above

CCc1ccc(O)c(OC)c1
inactive: all assays above

CCOC(=O)CCC(C)=O
not listed: [7] | [15]
inactive: all other assays above

CC(C)c1cc2c(cc1S(=O)(=O)O)[C@@]1(C)CCC[C@@](C)(C(=O)O)[C@@H]1CC2
inactive: all assays above

CCCCC(CC)COC(=O)c1ccccc1O (stereo not given)
not listed: [7]
inactive: all other assays above

C=C1CC[C@H]2C[C@@H]1C2(C)C
not listed: [7] | [10] | [11] | [13] | [14]
inactive: all other assays above

O=C1CCCCCCCCCCCN1
not listed: [11] | [13] | [14]
inactive: all other assays above

Cc1ccc(C#N)cc1
not listed: [7]
inactive: all other assays above

CCOC(=O)CC(C)=O
not listed: [7] | [10] | [11] | [13] | [14]
inactive: all other assays above

CCCCC/C=C\CCC=O
not listed: [7] | [13] | [14]
inactive: all other assays above

C=CCOCC(CC)(CO)COCC=C
inactive: all assays above

CC(C)OC(=O)c1ccccc1
inactive: all assays above

Cc1ccc(Cl)cc1Cl
inactive: all assays above

— PubChem BioAssay (Tox21)
